Records with an inconclusive call do not appear. Where a call stands in place of a potency, no number is given. Unmarked numbers belong to inactive results. Activity calls are given as the source filed them. The call rests on the fitted dose curve; in most records, active means well fitted activation curve with a large enough effect; inconclusive means small, poorly fitted or top-dose-only effect; inactive means no such curve, though single readings can be large or run the other way.
Potency means the concentration at half of the fitted maximal effect.

The test in a line: qHTS assay for re-activators of p53 using a Luc reporter: Hit Validation. Further: nearly all actives have a fitted effect of over 75% in size. To be noted: p53-responsive luciferase reporter cells, luminescence, H1299 line expressing heat-sensitive Ala138Val p53; series mostly up to 46.1 µM. In outline: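 Hit confirmation with a 1:5 dilution series, at 37 deg C for 24 hrs, in H1299 cells co-expressing temperature-sensitive p53-A138V and p53-responsive luciferase. Nocodazole served as control; luminescence read after 10 min with detection reagent.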
For orientation: In qHTS, concentration-response curves come from the screen itself.
As to `Cc1cc(NC(=O)c2c(F)c(F)c(F)c(F)c2F)no1`, the Potency entry was “inactive”.

In the case of `Cc1cc(C(=O)NC2CCCCC2)c(C)n1-c1ccc(F)cc1`, the Potency is 8.2 µM (active).

As to `O=C(Cc1ccccc1)Nc1ccc(NC(=O)c2cccnc2)cc1`, the Potency entry was “inactive”.

For the molecule `C/C(=N\OCC(=O)NC12CC3CC(CC(C3)C1)C2)c1cc2ccccc2o1`, the Potency result was “inactive”.

`COc1cccc(Oc2ccc(N)cn2)c1`: the Potency result is “inactive”.

Consider `Cc1ccccc1S(=O)(=O)Nc1nc2ccccc2nc1N1CCc2ccccc2C1`, for which the Potency entry was “inactive”.

For `COc1ccc(C(=O)N=c2nc3ccccn3s2)cc1`, the Potency was 0.092 µM (active).

For the molecule `CC(C)OC(=O)CCCCCN1C(=O)CSC1=S`, the Potency entry was “inactive”.

On to `O=C(COC(=O)C12CC3CC(CC(O)(C3)C1)C2)Nc1ccc(Br)cc1F`, for which the Potency is 14.6 µM (active).

In the case of `CCCN1C(=O)SC(CC(=O)Nc2ccccc2C)C1=O` (stereo not drawn), the activation was 12.4% [at 9.22 µM].

As for `CC(=O)N1CCN(C(=O)COC(=O)COc2c(C)cc(C)cc2C)CC1`, the Potency result was “inactive”.

In the case of `O=C(Oc1c(Cl)cc(Cl)c2cccnc12)c1cccc([N+](=O)[O-])c1`, the Potency entry was “inactive”.

Consider `CCc1ccc(-n2cc(-c3ccc([N+](=O)[O-])cc3)[nH]c2=S)cc1`, for which the Potency entry is “inactive”.

As to `COc1ccc2oc(-c3cccc(NC(=O)CSc4ccc(Cl)cc4)c3)nc2c1`, the activation was -2.44% [at 9.22 µM].

Regarding `CCN1CCN(/C=N/c2nc3c(s2)CCCC3)CC1`, the Potency entry is “inactive”.

Turning to `CC(=O)N(C)c1ccc(NC(=O)CCN2C(=O)c3ccccc3C2=O)cc1`, the Potency result is “inactive”.

For the molecule `CC(=O)c1ccc(N2Cc3ccccc3C2=NC(=O)c2cccs2)cc1`, the Potency result was “inactive”.

As to `Cc1cc(CC(C)C)n(-c2nc3ccccc3c(=O)n2OCC(N)=O)n1`, the Potency entry was “inactive”.

Turning to `Cc1cc(C(c2nnnn2Cc2ccccc2)N2CCOCC2)c(C)n1-c1ccc2c(c1)OCO2` (stereo not drawn), the Potency entry is “inactive”.

`CCn1c(=N)n(CCOc2ccc(OC)cc2)c2ccccc21`: the Potency entry was “inactive”.

As to `COc1ccc([N+](=O)[O-])cc1NC(=O)CSCc1ccc(Br)cc1`, the Potency result was “inactive”.

Take `C/C(Cn1nnc([N+](=O)[O-])n1)=N\NC(=O)c1ccc(C)cc1`: the Potency result was “inactive”.

Consider `CCCCn1c(/C=N/Nc2nc3ccccc3[nH]2)nc2ccccc21`, for which the Potency is 23.1 µM (active).

For `O=C(Nc1ccc(N2CCCCCC2)cc1)c1ccc[nH]1`, the Potency is 1.16 µM (active).

For the molecule `Cc1ccc(CSc2nc3ccncc3[nH]2)cc1`, the Potency result is “inactive”.

Turning to `Cc1ccc2cc(C#N)c(NCc3ccco3)nc2c1`, the Potency entry is “inactive”.

Consider `CCOC(=O)NC1(Nc2ccc(C)cc2)Oc2ccccc2O1`, for which the Potency was 16.4 µM (active).

Regarding `Cc1ccc(-c2nc(-c3cccnc3)no2)c(C)c1`, the Potency was 4.61 µM (active).

On to `Cc1nc(NC(=O)c2csc3ccccc23)sc1C`, for which the Potency is 0.82 µM (active).

On to `COc1cc(NC(=O)CN2C(=O)COc3ccc(S(=O)(=O)N4CCCC4)cc32)cc(OC)c1`, for which the Potency entry is “inactive”.

Take `CC(C)c1ccc(OCC(=O)NC(C)c2ccccc2)cc1` (stereo not drawn): the Potency result is “inactive”.

On to `COc1ccccc1C(=O)CSc1nccn1C`, for which the Potency result is “inactive”.

Take `O=C(Oc1ccc2ccccc2c1Cl)N1CCCCCC1`: the Potency is 5.8 µM (active).

Turning to `Oc1ccccc1-c1cc(-c2ccc3c(c2)OCCO3)n[nH]1`, the Potency was 0.184 µM (active).

On to `c1ccc(-c2csc(Nc3ncccn3)n2)cc1`, for which the Potency is 2.31 µM (active).

Take `Cc1cc(C(=O)Nc2ccc(Br)cn2)sc1C`: the Potency is 2.06 µM (active).

Regarding `Cc1ccc(OCCN2CCOCC2)cc1C`, the Potency entry is “inactive”.

For the molecule `CCOc1ccc2cc(C#N)c(SCC(=O)OC)nc2c1`, the Potency was 2.91 µM (active).

The record behind these values is PubChem BioAssay AID624305 (National Center for Advancing Translational Sciences (NCATS), 2012).
